PubChem BioAssay AID1259313 (Sanford-Burnham Center for Chemical Genomics, 2017)
Out of some 340,000 compounds screened, about 8,500 (2.5%) were called active. The list comes from a sample in which actives are over-represented; it also holds similar structures and randomly drawn compounds. Values without a mark were called inactive.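 Rule for the calls: active = melting temperature shift of at least 10% of the positive control shift, at one fixed dose; inactive = the rest.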

The compounds below were run on Glutamate receptor ionotropic, NMDA 3A (GRIN3A) ligand-binding domain (assay: NR3A LBD thermal stabilization by compounds – biophysical, differential scanning fluorimetry, uHTS, primary screen (AID 1259313)). Conditions: at 25 µM, stronger effect = higher value, 0% = protein alone, 100% = glycine-bound protein.

Row | SMILES | Tm shift relative to glycine control
1 | Cc1ccc(S(=O)(=O)NCC(=O)N(CC(=O)NCC2CCCO2)c2cccc(F)c2)cc1 (stereo not given) | -1.71%
2 | Cc1ccc(NC(=S)N2CCN(c3ncccn3)CC2)cc1C | -1.38%
3 | COc1ccc(NC(=O)COC(=O)c2ccc(NS(=O)(=O)/C=C/c3ccccc3)cc2)cc1 | 20.6% (active)
4 | CN(Cc1ccc(F)cc1Cl)S(=O)(=O)c1cccs1 | 1.26%
5 | CC1CN(CC(=O)NC(C)c2ccccc2)CC(C)O1 (stereo not given) | -1.03%
6 | COc1ccc(C(C(=O)NCC2CCCO2)N(C(=O)Cn2nnc3ccccc32)c2ccc(NC(C)=O)cc2)cc1OC (stereo not given) | 1.93%
7 | O=C(N/N=C/c1ccc(OC(=O)c2ccccc2Cl)cc1)c1ccc(O)cc1 | 24.6% (active)
8 | CCN([C@H](CO)C(C)C)S(=O)(=O)c1ccccc1Br | -1.23%
9 | COC(=O)c1ccc(NC(=O)C(C)N2C(=O)c3ccccc3C2=O)cc1 (stereo not given) | -0.85%
10 | Nc1nonc1-n1nnc(C(=O)N/N=C/C2CCCCC2)c1-c1ccccc1 | 0.68%
11 | Cc1ccc(Nc2c(O)nc[nH]c2=O)cc1C | -3.98%
12 | COc1ccccc1CNC(=O)c1cc(=O)c2ccccc2o1 | -2.39%
13 | O=C(CSc1c2c(nc3ccc(Cl)cc13)CCCC2)NCc1ccco1 | 0.25%
14 | Cc1cc(Cl)c2oc(C(=O)NC(C)c3ccncn3)c(C)c2c1 (stereo not given) | -2.04%
15 | CC(=O)Nc1ccc(NC(=O)COc2ccc(-c3ccccc3)cc2)cc1 | 12.4% (active)
16 | O=C(CNC(=O)c1cccs1)N/N=C/c1cccc(Br)c1 | -2.08%
17 | CCc1ccc(NC(=O)C(C)OC(=O)/C=C/c2cccc([N+](=O)[O-])c2)cc1 (stereo not given) | 0.39%
18 | Cc1cccc(OCCC(=O)Nc2cc(S(=O)(=O)N3CCCCC3)ccc2N2CCOCC2)c1 | 6.71%
19 | O=C(CCl)Nc1ccc(Sc2ccc(NC(=O)CCl)cc2)cc1 | -12.3%
20 | CCOc1ccc2[nH]c3nc(SCC(=O)NC4CCCC4)nnc3c2c1 | -4.45%
21 | CC(=O)c1c(Nc2ccccc2)sc(C(=O)c2ccccc2)c1C | 13.4% (active)
22 | Cc1cc(C)c(NC(=O)CN2C(=O)NC(Cc3ccccc3)C2=O)c(C)c1 (stereo not given) | 0.16%
23 | CCNC(=S)Nc1ccc(OC(F)(F)F)cc1 | -1.13%

Row | SMILES | Tm shift relative to glycine control
24 | CSc1nc(N(C)NC(=O)c2cccc(C)c2)c2ccccc2n1 | 3.17%
25 | CC(NC(=O)COC(=O)c1cc(=O)[nH]c2ccccc12)c1ccccc1 (stereo not given) | -1%
26 | CN(C)Cc1c(C(=O)N/N=C/c2ccccc2OCc2ccc(F)cc2)nnn1-c1nonc1N | 2.67%
27 | CC(=O)NS(=O)(=O)c1ccc(NC(=O)/C=C/c2ccccc2Cl)cc1 | -4.31%
28 | O=C(N/N=C/c1ccccc1O)C1CCCC1 | -0.52%
29 | O=C(NN1CCOCC1)c1cccc(F)c1 | -0.08%
30 | COc1cc2[nH]c(=S)n(Cc3ccc(F)cc3)c(=O)c2cc1OC | 16.4% (active)
31 | Cc1cc(NC(=O)c2ccc(F)cc2)ccc1NC(=O)c1ccco1 | -2.39%
32 | CCCN(C(=O)CSc1nnc(N)s1)c1c(N)n(Cc2ccccc2)c(=O)[nH]c1=O | 5.76%
33 | COc1ccc2ccccc2c1CNc1nnnn1C | 0.15%
34 | Cc1nc(N)nc(SCc2ccc([N+](=O)[O-])cc2)c1N | 1.88%
35 | O=S(=O)(Nc1ncnc2sccc12)c1cccc(F)c1 | -0.96%
36 | CC(C)c1cc(C(=O)N/N=C/C(Br)=C/c2ccccc2)n[nH]1 | 6.56%
37 | CC(C)c1ccc(Nc2nnc(SCC(=O)c3nnc(-c4ccccc4)o3)s2)cc1 | 19.9% (active)
38 | CCOC(=O)c1c(Cc2ccc(Cl)cc2)c[nH]c1C | -13.2%
39 | O=C(OC12CC3CC(CC(C3)C1)C2)c1ccc(NCc2cc(O)ccc2O)cc1 | 33.5% (active)
40 | O=c1[nH]c2cccnc2n(CCNc2ncc(C(F)(F)F)cc2Cl)c1=O | -2.11%
41 | O=C(NNC(=O)c1ccccc1O)c1ccccc1O | 2.79%
42 | CCOC(=O)c1cc2cc(-c3c(C(=O)OCC)oc4cc(O)cc(O)c4c3=O)ccc2o1 | 22.4% (active)
43 | COc1ccc(CN2CC(C(=O)NC3CCCCC3)CC2=O)cc1 (stereo not given) | 2.45%
44 | COC(=O)[C@]1(Cc2ccccc2)N[C@H](CN(C)S(=O)(=O)c2ccc(OC(F)(F)F)cc2)[C@@H]2C(=O)N(C)C(=O)[C@@H]21 | -3.1%
45 | CCCCC1(C(=O)OCC)NC(c2ccc(O)cc2)C2C(=O)N(c3ccccc3)C(=O)C21 (stereo not given) | -1.17%
